Records with an inconclusive call do not appear. Activity calls are given as the source filed them. Unless noted, calls come from the whole dose curve; as a rule, active = well fitted curve in the direction sought with a large enough effect in the repeat runs; inconclusive = weak or mixed curves; inactive = no such curve, though single readings can be large; an effect the other way counts as inactive or inconclusive.
How the values were obtained:
[1] = qHTS assay to identify small molecule antagonists of the estrogen related receptor signaling pathway with the pleiotropic PPARgamma coactivator (PGC) from Tox21 10K library - cell viability counter screen (AID 1224840; active = well fitted cell-killing curve with a large enough effect in the repeat runs, not every such curve was filed as active; note: nearly all actives have a fitted effect of over 40% in size; note: potency is the fitted concentration of half-maximal effect)
Procedure, shortened: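 Multiplexed viability counter screen in the PGC/ERR cell line: cells treated with DMSO-dissolved compounds for 17.5 hours at 37 C, then viability measured as CellTiter-Fluor fluorescence.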

[2] = molecular target: Thyrotropin receptor (Homo sapiens) (UniProt P16473); assay: qHTS assay to identify small molecule agonists of the thyroid stimulating hormone receptor (TSHR) signaling pathway (AID 1224843; calls by dose curve; note: nearly all actives have a fitted effect of over 45% in size)
Thyrotropin receptor (Homo sapiens), sequence (P16473 whole entry, looked up): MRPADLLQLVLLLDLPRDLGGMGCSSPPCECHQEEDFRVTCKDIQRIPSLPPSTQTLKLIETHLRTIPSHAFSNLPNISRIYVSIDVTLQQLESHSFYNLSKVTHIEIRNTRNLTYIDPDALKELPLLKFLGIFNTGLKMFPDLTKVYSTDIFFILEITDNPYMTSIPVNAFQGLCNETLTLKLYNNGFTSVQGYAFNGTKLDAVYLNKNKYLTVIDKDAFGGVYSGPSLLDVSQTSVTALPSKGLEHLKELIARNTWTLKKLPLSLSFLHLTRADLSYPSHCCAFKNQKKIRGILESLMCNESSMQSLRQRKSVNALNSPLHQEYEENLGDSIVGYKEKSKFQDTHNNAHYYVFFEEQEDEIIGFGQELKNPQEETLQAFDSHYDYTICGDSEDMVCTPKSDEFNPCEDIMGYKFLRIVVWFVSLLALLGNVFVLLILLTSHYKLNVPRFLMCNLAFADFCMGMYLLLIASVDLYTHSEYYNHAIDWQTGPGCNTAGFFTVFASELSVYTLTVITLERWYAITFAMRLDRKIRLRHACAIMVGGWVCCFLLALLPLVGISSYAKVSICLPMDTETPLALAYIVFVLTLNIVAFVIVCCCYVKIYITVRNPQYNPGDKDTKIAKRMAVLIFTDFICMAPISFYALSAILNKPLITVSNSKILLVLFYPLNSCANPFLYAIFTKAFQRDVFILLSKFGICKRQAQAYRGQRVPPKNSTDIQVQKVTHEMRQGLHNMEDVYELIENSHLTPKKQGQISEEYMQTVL
Procedure, shortened: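 Agonist activity read as cAMP rise via d2/cryptate HTRF competition, 1 h room-temperature detection, in HEK293 cells expressing TSHR. Fifteen-point titrations, each run in triplicate, with a 30 min room-temperature incubation beforehand.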

[3] = qHTS assay to identify small molecule agonists of the hypoxia (HIF-1) signaling pathway - cell viability counter screen (AID 1224844; calls by dose curve; note: nearly all actives have a fitted effect of over 50% in size; note: potency is the fitted concentration of half-maximal effect)
Procedure, shortened: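 Cytotoxicity was measured in parallel with the HRE-driven beta-lactamase readout: after 17 hrs of compound exposure at 37C, HRE-bla ME-180 cells received CellTiter-Glo and luminescence was recorded 30 min later.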

[4] = qHTS assay to identify small molecule agonists of H2AX - cell viability counter screen (AID 1224847; calls by dose curve; note: nearly all actives have a fitted effect of over 30% in size; note: potency is the fitted concentration of half-maximal effect;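 for activity change, negative = cytotoxicity: wild-type CHO-K1 cells; top concentration of the series differs between compounds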)
Procedure, shortened: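 CHO-K1 wt, 1000 cells/well, o/n 37C; cpds 15 conc, 3 h 37C, 0.76% DMSO; CellTiter-Glo, 30 min RT, luminescence.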

[5] = A CellTox Green Cytotoxicity Assay to monitor cytotoxicity in HEK293 cells - 0 hour (AID 1224869); note: nearly all actives have a fitted effect of over 50% in size; note: potency is the fitted concentration of half-maximal effect
Procedure, shortened: (§1)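 Cells (HEK293, 600/well) and dye reagent are dispensed together. After 5 h at 37 C, 23 nL compound is pinned in. Plates stay at 37 C for 40 h with fluorescence read at 0h, 8h, 16h, 24h, 32h and 40h.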

[6] = qHTS assay to identify small molecule agonists of the estrogen related receptor signaling pathway with the pleiotropic PPARgamma coactivator (PGC) from Tox21 10K library (AID 1224842); note: nearly all actives have a fitted effect of over 15% in size; note: potency is the fitted concentration of half-maximal effect
Procedure, shortened: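 Luminescence from One-Glo (30 min, room temperature) measured after PGC/ERR cells had 18 h at 37 C with pinned compound (23 nL in DMSO). Cells had been seeded at 2,000 per well and pre-incubated 6 h.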

[7] = qHTS assay to identify small molecule antagonists of the estrogen related receptor (ERR) signaling pathway from Tox21 library (AID 1224848); note: nearly all actives have a fitted effect of over 50% in size; note: potency is the fitted concentration of half-maximal effect
Procedure, shortened: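 Luciferase luminescence (ONE-Glo, 30 min room temperature) was the read-out. Cells of the NTP-supplied ERR line, 2,000 per well, were given 6 h at 37 C before compound addition in DMSO and 18 h exposure at 37 C.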

[8] = qHTS assay to identify small molecule agonists of the estrogen related receptor (ERR) signaling pathway from Tox21 library (AID 1224849; calls by dose curve; note: nearly all actives have a fitted effect of over 15% in size); details: ERR reporter cell line, ONE-Glo luciferase, 18 h; at 92.4 µM (top of the series) unless noted
Procedure, shortened: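 Cells carrying the ERR reporter were plated and allowed to settle for 6 h, exposed to library compounds for 18 h at 37 C, then lysed with ONE-Glo and luminescence measured.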

[9] = qHTS RealTime-Glo MT Cell Viability Assay in HepG2 cells - 24 hour (AID 1224867); note: nearly all actives have a fitted effect of over 50% in size; note: potency is the fitted concentration of half-maximal effect
Procedure, shortened: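 HepG2 cells (600/well) were dispensed with RealTime-Glo reagents, incubated 5 h at 37 °C, then treated with compounds in DMSO for up to 40 h. Nonlytic NanoLuc luminescence reflecting viable cells was read at each stated time point.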

[10] = qHTS RealTime-Glo MT Cell Viability Assay in HEK293 cells - 32 hour (AID 1224868); note: nearly all actives have a fitted effect of over 50% in size; note: potency is the fitted concentration of half-maximal effect; for activity change, negative = cytotoxic: top concentration of the series differs between compounds
Procedure, shortened: (§2)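 HEK293 cells seeded with NanoLuc/prosubstrate reagent, rested 5 h at 37 C, then dosed and kept at 37 C up to 40 h. Nonlytic real-time luminescence from viable cells read at 0, 8, 16, 24, 32 and 40 h.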

[11] = qHTS RealTime-Glo MT Cell Viability Assay in HepG2 cells - 40 hour (AID 1224870); note: nearly all actives have a fitted effect of over 50% in size; note: potency is the fitted concentration of half-maximal effect
Procedure, shortened: (§3)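 Real-time viability: cells seeded at 600 per well together with NanoLuc and cell-permeant prosubstrate, compounds added after 5 h incubation. Luminescence tracked at 0, 8, 16, 24, 32 and 40 h of exposure.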

[12] = qHTS RealTime-Glo MT Cell Viability Assay in HEK293 cells - 16 hour (AID 1224872); note: nearly all actives have a fitted effect of over 50% in size; note: potency is the fitted concentration of half-maximal effect; for activity change, negative = cytotoxicity: top concentration of the series differs between compounds
Procedure, shortened: as §2

[13] = qHTS RealTime-Glo MT Cell Viability Assay in HepG2 cells - 8 hour (AID 1224873); note: nearly all actives have a fitted effect of over 55% in size; note: potency is the fitted concentration of half-maximal effect
Procedure, shortened: as §3

[14] = molecular target: Nuclear receptor subfamily 1 group I member 3 (Homo sapiens) (UniProt Q14994); assay: qHTS assay to identify small molecule agonists of the constitutive androstane receptor (CAR) signaling pathway (AID 1224839); note: nearly all actives have a fitted effect of over 15% in size
Nuclear receptor subfamily 1 group I member 3 (Homo sapiens), sequence (Q14994 whole entry, looked up): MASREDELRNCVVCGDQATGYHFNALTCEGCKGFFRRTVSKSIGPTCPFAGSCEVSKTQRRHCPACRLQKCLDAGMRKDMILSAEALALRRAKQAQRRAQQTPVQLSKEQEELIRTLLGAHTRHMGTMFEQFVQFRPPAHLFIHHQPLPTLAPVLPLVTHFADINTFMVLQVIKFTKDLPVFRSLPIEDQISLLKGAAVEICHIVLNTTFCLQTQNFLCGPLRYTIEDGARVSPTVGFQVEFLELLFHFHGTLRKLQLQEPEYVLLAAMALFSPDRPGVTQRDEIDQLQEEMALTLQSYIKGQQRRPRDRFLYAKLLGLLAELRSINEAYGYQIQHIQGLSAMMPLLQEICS
Procedure, shortened: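 Luminescence read-out (ONE-Glo, 30 min, room temperature) from double-stable HepG2-CYP2B6-hCAR cells exposed 24 h to 15-point compound series in presence of 0.75 uM PK11195 final.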

[15] = qHTS assay to identify small molecule antagonists of the estrogen related receptor signaling pathway with the pleiotropic PPARgamma coactivator (PGC) from Tox21 10K library (AID 1224841; call rule not given here; note: potency is the fitted concentration of half-maximal effect)
Procedure, shortened: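 Steps: plate 2,000 PGC/ERR cells per well; incubate 6 h at 37 C with 5% CO2; transfer compounds from DMSO stocks by pin tool; incubate 18 h at 37 C; add One-Glo; measure luminescence 30 min later.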

[16] = qHTS assay to identify small molecule agonists of the hypoxia (HIF-1) signaling pathway (AID 1224846; active = well fitted activation curve with a large enough effect in the signal ratio in the repeat runs, not every such curve was filed as active; the % refers to the signal ratio)
Procedure, shortened: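 Compounds from the Tox21 10K library, dissolved in DMSO, are tested for induction of a hypoxia response element–controlled beta-lactamase reporter in ME-180 cells. Exposure lasts 17 hrs at 37C after a 5 hr settling period, followed by CCF4-AM FRET substrate.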

[17] = A CellTox Green Cytotoxicity Assay to monitor cytotoxicity in HEK293 cells - 40 hour (AID 1224871); note: nearly all actives have a fitted effect of over 45% in size; note: potency is the fitted concentration of half-maximal effect
Procedure, shortened: as §1

[18] = qHTS assay to identify small molecule agonists of H2AX (AID 1224845; active = well fitted activation curve with a large enough effect in the signal ratio in the repeat runs, not every such curve was filed as active; the % refers to the signal ratio; note: potency is the fitted concentration of half-maximal effect)
Procedure, shortened: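 Phospho-H2AX Ser139 measured by HTRF (ex 320 nm; em 665 and 620 nm) after 24 hr antibody incubation. Compounds, 15 concentrations, 0.76% DMSO, were applied to CHO-K1 cells for 3hr at 37C before lysis.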

[19] = molecular target: Nuclear receptor subfamily 1 group I member 3 (Homo sapiens) (UniProt Q14994); assay: qHTS assay to identify small molecule antagonists of the constitutive androstane receptor (CAR) signaling pathway (AID 1224838);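 note: HepG2 cells stably expressing hCAR with CYP2B6 luciferase reporter stimulated by CITCO; nearly all actives have a fitted effect of over 40% in size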
Procedure, shortened: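 Antagonist mode used CITCO at a final 50 nM to activate CAR in human hepatoma HepG2 cells carrying stable hCAR and a 2.2 kb CYP2B6 promoter-luciferase construct. Compounds were tested at 15 concentrations over 24 h, with luminescence as the end point.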
% is set by controls: 0 for no effect and ±100 for the full control effect.

CN(C/C=C/c1ccccc1)Cc1cccc2ccccc12
active: Potency [4] 43.8 µM | Potency [5] 19 µM
inactive: Potency [1] | Potency [2] | Potency [3]

CN(C)CCOc1ccc(/C(=C(/CCCl)c2ccccc2)c2ccccc2)cc1
active: Potency [1] 57.2 µM | Potency [3] 40.9 µM | Potency [7] 51 µM | Potency [9] 40.9 µM | Potency [10] 36.4 µM | Potency [11] 40.9 µM | Potency [12] 36.4 µM | Potency [13] 36.4 µM
inactive: Potency [6] | Potency [2] | activity change, positive = activation [8] -52.6% | Potency [5]

CCCC(=O)c1cc(O)c(O)cc1O
active: Potency [15] 61.1 µM
inactive: Potency [14] | Potency [16] | Potency [9] | Potency [10] | Potency [5] | Potency [11] | Potency [12] | Potency [13]

CC(c1cc(C(C)(C)C)cc(C(C)(C)C)c1O)c1cc(C(C)(C)C)cc(C(C)(C)C)c1O
inactive: Potency [1] | Potency [15] | Potency [6] | Potency [2] | Potency [3] | Potency [16] | Potency [4] | activity change, positive = activation [8] -15.4% | Potency [5] | Potency [11] | Potency [13]

COc1c(Br)cc(Br)c(C)c1Br
inactive: Potency [1] | Potency [2] | Potency [3] | Potency [16] | Potency [4] | Potency [9] | Potency [10] | Potency [5] | Potency [11] | Potency [17] | Potency [12] | Potency [13]

O=C(Nc1ccccc1)c1cc(Cl)ccc1O
active: Potency [1] 17.2 µM | Potency [4] 25.3 µM | Potency [11] 49 µM
inactive: Potency [6] | Potency [2] | Potency [3] | Potency [18] | activity change, positive = activation [8] -16.2% | Potency [5] | Potency [13]

O=C1OC(O)C(C(Cl)Cl)=C1Cl (configuration not stated)
inactive: Potency [2] | Potency [4] | Potency [5] | Potency [17] | Potency [13]

O=c1cc[nH]cc1
inactive: Potency [19] | Potency [1] | Potency [2] | Potency [3] | Potency [18] | Potency [16] | Potency [10] | Potency [5] | Potency [11] | Potency [17] | Potency [13]

CC(=O)Nc1ccc(N=Nc2cc(C)ccc2O)cc1
active: Potency [6] 4.33 µM | activity change, positive = activation [8] 169%
inactive: Potency [19] | Potency [3] | Potency [18] | Potency [7] | Potency [9] | Potency [10] | Potency [5] | Potency [11] | Potency [17] | Potency [12] | Potency [13]

Nc1ccc(Cl)c([N+](=O)[O-])c1
inactive: Potency [1] | Potency [3] | Potency [18] | Potency [16] | Potency [4] | Potency [9] | Potency [10] | Potency [5] | Potency [11] | Potency [17] | Potency [13]

Nc1cc([N+](=O)[O-])cc(Cl)c1O
inactive: Potency [19] | Potency [1] | Potency [16] | Potency [4] | Potency [10] | Potency [5] | Potency [11] | Potency [12] | Potency [13]

CN1CCN(CCCN2c3ccccc3Sc3ccc(Cl)cc32)CC1
inactive: Potency [19] | Potency [2] | Potency [5] | Potency [13]
active: Potency [3] 21.3 µM

CCCCC/C=C\C=C\C(=O)OCC
active: Potency [18] 59 µM | Potency [11] 51 µM | Potency [17] 20.3 µM
inactive: Potency [5] | Potency [13]

COc1ccc(OC)c(N=Nc2c(O)ccc3ccccc23)c1
inactive: Potency [19] | Potency [2] | Potency [18] | Potency [7] | activity change, positive = activation [8] -14.1% | Potency [9] | Potency [5] | Potency [11] | Potency [17]
active: Potency [3] 38.9 µM | Potency [4] 40.1 µM

COc1cc2ncnc(Nc3cccc(Cl)c3)c2cc1OC
inactive: viability change, negative = cytotoxic [1] -14.4% [at 19 µM] | activation [2] -0.89% [at 19 µM] | activation (H2AX phosphorylation) [18] 1.29% [at 31.6 µM] | activation [16] 0.103% [at 15.8 µM] | activity change, negative = cytotoxicity [4] 1.51% [at 31.6 µM] | activity change, negative = cytotoxicity [9] -0.467% [at 15.8 µM] | activity change, negative = cytotoxic [10] 0.667% [at 15.8 µM] | cytotoxicity [5] -7.5% [at 15.8 µM] | activity change, negative = cytotoxic [11] 25.7% [at 15.8 µM] | activity change, negative = cytotoxicity [12] -3.69% [at 15.8 µM] | viability change, negative = cytotoxic [13] -19.1% [at 15.8 µM]

NCc1ccco1
inactive: Potency [19] | Potency [1] | Potency [2] | Potency [16] | Potency [4] | Potency [9] | Potency [5] | Potency [11] | Potency [12] | Potency [13]

C1CCSC1
inactive: Potency [1] | Potency [2] | Potency [3] | Potency [18] | Potency [16] | Potency [4] | Potency [7] | activity change, positive = activation [8] 0.687% | Potency [9] | Potency [5] | Potency [11] | Potency [17] | Potency [13]

CCCCCCCC/C=C\CCCCCCCC(=O)N(CCO)CCO
active: Potency [4] 113 µM | Potency [10] 43.5 µM | Potency [12] 43.5 µM
inactive: Potency [1] | Potency [9] | Potency [5] | Potency [11] | Potency [13]

CS(=O)(=O)c1ccc([C@@H](CC2CCCC2)C(=O)Nc2cnccn2)cc1Cl
active: Potency [4] 101 µM

From PubChem BioAssay (Tox21)
